Source: PubChem BioAssay (NCI)
The panel holds about 79,000 compounds, 15% with a hit somewhere; the sample as a whole holds those more often. Unmarked numbers belong to inactive results. The source made the active and inactive calls. Cut-off read from the data, not from the text of the source: active = growth inhibition above about 70%; inactive = the rest.

Assays:
[1] = NCI Yeast Anticancer Drug Screen. Data for the rad50 strain (AID 155);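 note: 0% = growth of vehicle-only cultures of the same strain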; settings: S. cerevisiae rad50 strain growth inhibition; at 50.0 µM; hits give high values
How it was run: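 Growth of the mutant yeast was measured after compound exposure and referenced to vehicle-treated cultures.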

[2] = NCI Yeast Anticancer Drug Screen. Data for the mec2-1 strain (AID 157); settings: S. cerevisiae mec2-1 strain, at 50.0 µM, hits give high values
How it was run: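 mec2-1 yeast strain, carrying an alteration in DNA damage repair or cell cycle control, was exposed to compounds; growth inhibition was measured relative to vehicle-treated controls.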

[3] = NCI Yeast Anticancer Drug Screen. Data for the sgs1 mgt1 strain (AID 161);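 note: 0% = growth of cultures given vehicle only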; settings: S. cerevisiae sgs1 mgt1 strain, at 50.0 µM, hits give high values
How it was run: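 This yeast growth screen uses a strain with defined DNA-repair lesions; compound-treated growth is compared with vehicle-treated growth.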

[4] = NCI Yeast Anticancer Drug Screen. Data for the cln2 rad14 strain (AID 165);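 note: 0% = growth equal to vehicle treated cultures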; settings: S. cerevisiae cln2 rad14 strain, at 50.0 µM, hits give high values
How it was run: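 Yeast carrying cln2 and rad14 alterations (cell cycle control and DNA damage repair) were exposed to compounds. Growth inhibition was measured against vehicle-treated controls.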

[5] = NCI Yeast Anticancer Drug Screen. Data for the bub3 strain (AID 167); settings: S. cerevisiae bub3 mutant strain, at 50.0 µM, hits give high values
How it was run: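 Whole-cell yeast assay. The mutant strain was incubated with compounds, and growth inhibition was determined by comparison with vehicle-treated cells.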

[6] = NCI Yeast Anticancer Drug Screen. Data for the mlh1 rad18 strain (AID 175); settings: S. cerevisiae mlh1 rad18 strain growth inhibition; at 50.0 µM; hits give high values
How it was run: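 Growth inhibition of the yeast strain was measured after compound exposure and expressed relative to vehicle-treated controls. The strain carries defined defects in DNA damage repair.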

Row | Structure (SMILES) | growth inhibition [1] | growth inhibition [2] [%] | growth inhibition [3] | growth inhibition [4] | growth inhibition [5] | growth inhibition [6]
1 | C/C(=N\Nc1ccccc1Br)c1cccc(/C(C)=N/Nc2ccccc2Br)n1 | -21.6% | -1.55 | -6.1% | -11.6% | 2.75% | 6.2%
2 | C=C1CCC2[C@](C)(CCC[C@]2(C)C(=O)O)[C@@H]1CCc1ccoc1 (stereo partly drawn) | 70.8% (active) | 59.9 | 73% (active) | 77% (active) | 73.8% (active) | 78.8% (active)
3 | S=c1[nH]c2ccccc2nc1NCc1ccccc1 | -1.55% | 2.75 | 2.15% | -19.8% | 10.1% | 2.3%
4 | CCCC(C)C(C)O (stereo not drawn) | -21.4% | -45.6 | 0.15% | -11.1% | -24.1% | -14.8%
5 | CCOC(=O)C1(C(=O)OCC)CSC1 | -16.6% | -5.45 | -17.1% | 3.85% | -17.8% | -22.3%
6 | CC(C)(C)C(=O)/C=C/c1ccc(Oc2ccccc2)cc1 | 27.8% | -28.7 | 4.05% | -15.6% | -19.8% | -20.8%
7 | N#Cc1ccc(OC(=O)Nc2ccccc2Cl)cc1 | 0.5% | -8.6 | 21.4% | 26.4% | 15.4% | 13.8%
8 | COC(=O)C(CCc1ccccc1[N+](=O)[O-])C(=O)OC | 38.6% | 10.8 | 11.7% | -4.45% | 43% | 34.1%
9 | O=S(=O)(O/C(=C(\OS(=O)(=O)C(F)(F)C(F)(F)C(F)(F)C(F)(F)F)c1ccccc1)c1ccccc1)C(F)(F)C(F)(F)C(F)(F)C(F)(F)F | -6% | -14.1 | -23.4% | -18.1% | 7.9% | -5.85%
10 | O=C(NNC(=S)Nc1ccc(Cl)cc1)C12CC3CC(CC(C3)C1)C2 | -9.4% | 6.15 | -4.15% | 17.4% | 30.8% | 8.7%
11 | COC(=O)c1ccccc1N=NNc1ccc(C)c(Cl)c1 | 36.2% | 0.55 | -1.2% | -11.4% | 5.7% | 5.15%
12 | CCC/C=C/C=C\C(=O)O[C@@H]1[C@@H](C)[C@]2(O)[C@@H]3C=C(C)C(=O)[C@H]3CC(COC(C)=O)=C[C@H]2[C@@H]2C(C)(C)[C@]12OC(C)=O | 21.7% | -4.9 | -8.1% | 11.9% | -9.65% | -26.2%
13 | OCC(O)C(O)C(O)C(SCc1ccccc1)SCc1ccccc1 (stereo not drawn) | 3.9% | -7.85 | -20.4% | -4.8% | -6.2% | -12.6%
14 | Cc1ccc2occ(-c3nnc(NC(=O)c4ccccc4)s3)c(=O)c2c1 | -36.2% | -9.75 | -11.7% | -26.6% | -7.35% | -23.2%
15 | COc1ccc(OCC(=O)N2CCCCC2)cc1 | -2.95% | -11.6 | 0% | -40.2% | 13.2% | -1.65%
16 | COc1ccc2ccccc2c1C1NC(=O)c2ccccc2N1 (stereo not drawn) | 13.1% | -17.8 | 5.75% | 8.9% | 12.5% | 0.1%
17 | COc1ccc(C(O)C2c3c(cc4c(c3OC)OCO4)CCN2C)c(CO)c1OC (stereo not drawn) | 14.4% | 12.8 | 17.6% | 37.5% | 17.9% | 7.45%
18 | CCOC(=O)C(NC(=O)NCc1ccc(F)cc1)C(F)(F)F (stereo not drawn) | -46.7% | 2.2 | -31.5% | 19.4% | 51.9% | -43.1%
19 | CCc1cccc(C)c1NC(=O)C(=O)Cc1nc2ccccc2s1 | 0.75% | -7.6 | -9.8% | -2.15% | -58% | -6.15%

Row | Structure (SMILES) | growth inhibition [1] | growth inhibition [2] [%] | growth inhibition [3] | growth inhibition [4] | growth inhibition [5] | growth inhibition [6]
20 | Nc1ccc(C(=O)NN2C(=O)C(Cl)C2c2ccccc2Cl)cc1 (stereo not drawn) | 45.2% | 32.7 | 27.9% | 38.8% | 38.3% | 31.5%
21 | Cc1ccc(NC(=O)Oc2ccc3ccccc3c2)cc1NC(=O)Oc1ccc2ccccc2c1 | 1.35% | -19.4 | -4.45% | -86.5% | 4.9% | -1.85%
22 | O=C(O)c1ccccc1C(=O)OC1CC2C=CC1C21CC1 (stereo not drawn) | -12.2% | -13.2 | -15.3% | -1.9% | -6.2% | -9.75%
23 | CN(C)C(=S)Oc1ccc([N+](=O)[O-])cc1Cl | 17.9% | 6.95 | 4.95% | 19.4% | -3.3% | 29.3%
24 | O=c1oc2ccccc2cc1-n1nnc2ccccc21 | -2.65% | 11.1 | 18.9% | 2% | 16.1% | 21%
25 | CCN(CC)CCN1C(=O)C(=O)N(c2cccc3ccccc23)C1=O | -26.9% | -15.7 | -14.9% | -14.2% | -31.9% | -10.2%
26 | CC1(C)CC(=O)C2=C(C1)NC(SSC1=C(C#N)C(c3ccc(F)cc3)C3=C(CC(C)(C)CC3=O)N1)=C(C#N)C2c1ccc(F)cc1 (stereo not drawn) | -22.4% | -12.8 | -12.4% | 55.5% | -26.2% | -25.8%
27 | O=C1CCc2cc3c(cc21)OCO3 | 4.8% | -33.8 | -3.95% | -9.35% | 6.7% | -6.15%
28 | CC(C)c1cccc(C(C)C)c1NC(=O)C(=O)C1SC(=S)NC1=O (stereo not drawn) | -23.6% | -13.1 | -18.9% | 8.75% | -11.3% | -29.6%
29 | O=[N+]([O-])c1ccc(N/N=C2/CC3=C2CCCCCCCCCC3)c([N+](=O)[O-])c1 | -6.35% | -4.95 | 11% | -14.2% | -2.15% | -13.4%
30 | Cc1ccc(S(=O)(=O)N2CCSCCN(S(=O)(=O)c3ccc(C)cc3)CCN(S(=O)(=O)c3ccc(C)cc3)CC2)cc1 | 5.7% | -2.7 | 0.2% | -19.9% | -18.7% | -18.4%
31 | Cc1ccc(C(=O)Nc2ccc(CP(=O)(O)O)cc2)cc1NC(=O)c1cccc(N)c1 | -27.2% | -14.7 | -20.4% | 0.9% | -9% | 4.15%
32 | c1ccc2c(-c3cnc(-c4ccc(-c5ncc(-c6cccc7ccccc67)o5)cc4)o3)cccc2c1 | -14.9% | -2.45 | 0.5% | -52.6% | -1.1% | -16.4%
33 | COc1ccc(OC(C)C(=O)O)cc1 (stereo not drawn) | 13.2% | 10.5 | 3.5% | -31.5% | 13.3% | 6.25%
34 | O=C(O)c1ccc2c(Cl)ccc3c2c1CC3 | 11.7% | -0.8 | 9.05% | -32.5% | -26.2% | 21.5%
35 | CCOC(=O)NC(Nc1ccc(S(=O)(=O)Nc2ncccn2)cc1)(C(=O)OCC)C(F)(F)F (stereo not drawn) | -0.55% | -19.4 | 10.9% | 32.1% | 16.9% | 2.2%
36 | NC(C(=O)O)C(SCc1ccccc1)c1cccc(O)c1 (stereo not drawn) | -3.2% | 14.3 | 18.7% | -26.4% | -1.3% | -0.7%
37 | Oc1ccc(-c2nnc(-c3ccc(O)cc3)nn2)cc1 | 10.8% | 17.4 | 21.1% | 17.4% | 23.2% | 10.9%
38 | CC(=O)OC1c2ccccc2Cc2ccccc21 | 21.5% | 26.3 | 4.1% | 16.6% | 19.1% | 13.1%
